# Source: PubChem
# Shown are actives, neighbours in structure and some others; about 2.6% of the full set was active somewhere.
# EWS-Fli block = EWS/Fli transcriptional activity inhibition | A673 NR0B1-luciferase reporter, viability-normalised | inhibition, % at 12.6 µM | hit rate 0.67% among 350,000;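 active = mean inhibition of at least 50% after viability correction, with every replicate also passing that limit; inconclusive = mean reaches 50% but only one of two replicates passes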;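 note: firefly luciferase signal divided by Alamar Blue viability fluorescence both relative to DMSO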
# KKLEB tox = counter-screen for CF NF-kB inhibitors: cytotoxicity; KKLEB CF airway cells viability, ATPlite luminescence, overnight; hits give low values; cells stimulated with P. aeruginosa culture filtrate; activity change (cytotoxicity), % at 5 µM; AID 602141; hit rate 0.36% among 360,000;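 active = corrected activity change at or below -50% at 5 µM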
# TROY NFkB inh = inhibitors of TROY-dependent NF-kB signaling; AID 1347056; hit rate 0.98% among 360,000; inhibition, % at 10 µM; Q293 LMP1-TROYcd NF-kB luciferase reporter, 4 h;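 active = compounds whose plate-normalised and pattern-corrected inhibition of the luciferase reporter signal at the single screening dose is 50% or more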
# CF NFkB inh = blocks PAF-induced NF-kB reporter in cystic fibrosis cells | KKLEB NF-kB-GFP reporter, GFP fluorescence overnight | inhibition, % at 5 µM | hit rate 0.86% among 360,000 | AID 588850;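 active = at least 50% inhibition at 5 µM, scaled per plate between neutral and stimulator controls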;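 note: PAF is a Pseudomonas aeruginosa culture filtrate used as stimulus; plate controls were PAF-stimulated DMSO wells for no effect and unstimulated DMSO wells for full effect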
# LGR2 inh = blocks bursicon-induced cAMP signaling via Drosophila LGR2; AID 720647; HEK293 LGR2, CRE-luciferase, bursicon-stimulated, 4 h; hit rate 0.35% among 380,000; inhibition, % at 9.99 µM;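 active = drop in luminescence signal, shown as inhibition above about 50% in the replicate tests, limit read from the data, passing the limit was not always enough; inconclusive = probably only some replicates passing the limit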;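 note: agonist challenge used bursicon conditioned medium at about half maximal strength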
# TWEAK-Fn14 inh = TWEAK-Fn14 signaling inhibition; inhibition, % at 10 µM; AID 1159606; TWEAK-stimulated Fn14 reporter cells, luciferase luminescence, 8 h; hit rate 2% among 360,000; in the data active = inhibition above about 50%
# * hit, by the source's call; ? = inconclusive; · = no result given.
SMILES,EWS-Fli block,KKLEB tox,TROY NFkB inh,CF NFkB inh,LGR2 inh,TWEAK-Fn14 inh
COc1ccc(-c2csc(-c3ccccc3)n2)c(OC)c1,-33,-2,-11,-19,-34,56*
C=C/C(C)=C/CC1C(=C)CCC2C(C)(C(=O)O)CCCC12C (stereo not given),-6,3,-20,-6,·,11
C=CCOc1c(Cl)cc(C(=S)N2CCCC2)cc1OCC,58*,-2,4,-4,2,8
O=C(Nc1ccc(C(F)(F)F)cc1)N[C@@H]1CC[C@@H](CCNC(=O)c2ccccc2F)O[C@@H]1CO,-7,·,·,·,17,·
O=S(=O)(Nc1ccc(NS(=O)(=O)c2ccccc2)c2ccccc12)c1ccccc1,7,5,-4,-11,3,-7
O=C(OCn1ncc(Cl)c(Cl)c1=O)c1cccc(C(F)(F)F)c1,·,-38,28,78*,·,98*
C[C@H](CO)N1C[C@H](C)[C@H](CN(C)Cc2ccc(C(=O)O)cc2)Oc2ccc(NS(=O)(=O)c3cn(C)cn3)cc2C1=O,2,·,·,·,-16,·
O=C(CSc1nnc(NC(=O)c2ccc3c(c2)OCO3)s1)NCc1ccco1,27,-17,1,-1,60*,61*
COc1ccc(-n2c(C)cc(/C=C3/SC(=S)N(C)C3=O)c2C)cc1,-19,6,52*,-18,·,70*
Oc1ccc(N=Nc2cccc(Cl)c2)cc1C=Nc1ccc(N2CCOCC2)cc1,-19,-10,2,68*,19,46
Cc1c(C2(O)CCCCC2)[nH]c2cc(C(F)(F)F)ccc12,11,-1,-11,8,30,25
CC=Cc1ccc2n(c1=O)C[C@@H]1[C@@H](CO)[C@H](C(=O)N[C@H](C)c3ccccc3)N(C)[C@H]21 (mixture of isomers),2,·,·,·,-3,·
O=C(/C=C/Sc1ccc(C(F)(F)F)cn1)c1ccccc1,40,-3,22,-18,-61,60*
Cc1cc(C)n(-c2cccc(C(=O)O)c2)n1,8,-3,19,-7,1,80*
Cn1ccc2c(-c3cccc(C=O)c3F)cc3c(c21)C1CCC3C1 (stereo not given),-7,7,55*,-20,13,51*
C[C@@H]1CCCCO[C@@H](CN(C)C(=O)c2ccccc2)[C@H](C)CN([C@H](C)CO)C(=O)c2cc(NC(=O)Nc3ccccc3)ccc2O1,15,·,·,·,9,·
CC1(C)C(/C=C/C=C/C=C/C=C2\N(CCCCS(=O)(=O)O)c3ccc4ccccc4c3C2(C)C)=[N+](CCCCS(=O)(=O)[O-])c2ccc3ccccc3c21,·,27,10,7,·,55*
O=C1C(=O)c2ccccc2C(O)=C1CCCCl,·,-25,-4,79*,·,5
COCCNC(=O)C[C@H]1C=C[C@H](NC(=O)NC2CCCC2)[C@@H](CO)O1,1,·,·,·,9,·
CCCCc1ccc(C2C3=C(CC(C)(C)CC3=O)NC3=C2C(=O)c2ccccc23)cc1 (stereo not given),16,-25,33,17,32,57*
Cc1cc(C(=O)COC(=O)c2ccc[nH]c2=O)c(C)n1-c1ccccc1F,-33,0,33,7,-20,59*
C/C(CC(=O)Nc1ccc([N+](=O)[O-])cc1)=N\NC(=O)c1ccccc1O,13,-4,32,-10,-9,-27
C[C@H](CO)N1C[C@H](C)[C@@H](CN(C)Cc2ccc(C(=O)Nc3ccccc3N)cc2)Oc2c(NC(=O)c3cnccn3)cccc2C1=O,48,·,·,·,-3,·
CCN(CC)c1ccc(N2C(=O)/C(=C\c3cccnc3)SC2=S)cc1,·,4,-2,4,·,14
COc1cccc(-c2cc(C(=O)Nc3ccncc3)c3ccccc3n2)c1,·,7,4,-35,-1,89*
SMILES,EWS-Fli block,KKLEB tox,TROY NFkB inh,CF NFkB inh,LGR2 inh,TWEAK-Fn14 inh
O=C(CSc1nccn1-c1ccccc1)c1ccc(Cl)cc1,·,4,-9,-16,·,-12
CC1(C(=O)NCCC(F)(F)F)Cc2c(-c3cccc(C(F)(F)F)c3)ccnc2O1 (stereo not given),42,-15,-6,24,11,4
COc1ccc(OCC(=O)Nc2nccs2)cc1,27,-7,46,6,66*,81*
Cc1nc2ccccn2c1C(=O)N=Nc1c(O)n(CCC(C)C)c2ccccc12,·,-20,18,13,7,69*
O=[N+]([O-])c1cc(S(=O)(=O)N2CCCC2)ccc1O,·,4,-19,-11,-2,0
CO[C@H]1CN(C)C(=O)c2ccc(NS(C)(=O)=O)cc2OC[C@@H](C)NC[C@H]1C,0,·,·,·,3,·
Cc1ccc(NS(=O)(=O)c2cc([N+](=O)[O-])ccc2NNC(=S)Nc2cc(C)ccc2C)c(C)c1,·,-24,53*,44,40,68*
Cc1cc(C(=O)CN2C(=O)C3CC=CCC3C2=O)c(C)n1-c1ccccc1 (stereo not given),·,-8,-15,-4,·,56*
C[C@H]1CCCCO[C@H](CN(C)Cc2ccc3c(c2)OCO3)[C@@H](C)CN([C@@H](C)CO)C(=O)c2cc(NC(=O)Nc3ccc(C(F)(F)F)cc3)ccc2O1,75*,·,·,·,-7,·
Cc1nn(S(=O)(=O)c2cccs2)c(C)c1Sc1ccc([N+](=O)[O-])cc1,·,-17,35,-4,·,50*
CCCNC(=O)N1[C@H](CNC(=O)c2ccccc2)[C@H](c2ccccc2)[C@@H]1CO,4,·,·,·,-12,·
O=C1C(C=NCc2ccco2)=C(O)c2ccccc21,·,-3,59*,-2,·,38
COc1ccc(NC(=O)Nc2ccc3c(c2)C(=O)N([C@H](C)CO)C[C@@H](C)[C@H](CN(C)S(C)(=O)=O)OCCCC[C@@H](C)O3)cc1,-1,·,·,·,-5,·
C[C@@H]1CN([C@H](C)CO)C(=O)c2cccc(NC(=O)c3cnccn3)c2O[C@@H]1CN(C)C(=O)Nc1ccc(F)cc1,8,·,·,·,5,·
COc1ccc(C(=O)NN(C)c2nc(C(F)(F)F)nc3ccccc23)cc1,56*,-8,55*,75*,-7,52*
CC(C)CN(C(=O)CSc1nc(-c2ccccc2)cn1N)c1c(N)n(Cc2ccccc2)c(=O)[nH]c1=O,-72,-1,54*,11,16,43
O=C(Nc1ccc(CN2CCOCC2)cc1)c1ccc(Br)cc1,-81,6,-16,5,-27,6
Cc1cccc(C(=O)Nc2ccc(C(=O)/C=C/c3ccncc3)cc2)c1,71*,5,58*,24,-4,-13
C[C@@H]1CN([C@H](C)CO)C(=O)Cc2cc(NC(=O)C3CC3)ccc2O[C@@H]1CN(C)Cc1ccccc1,-11,·,·,·,-1,·
CS(=O)(=O)Nc1ccc2c(c1)[C@@H]1C[C@@H](CC(=O)NCc3ccc(-c4ccccc4)cc3)O[C@@H](CO)[C@@H]1O2,57*,·,·,·,8,·
C[C@H](CO)N1C[C@H](C)[C@@H](CN(C)C(=O)c2ccc(F)cc2)Oc2ncc(Br)cc2C1=O,6,·,·,·,5,·
Cc1ccc(NC(=O)c2ccccc2NS(=O)(=O)c2ccc(Cl)s2)cc1,-14,-48,45,60*,31,58*
CO[C@@H]1CN(C)C(=O)c2cc(NC(=O)C3CC3)ccc2OC[C@@H](C)N(CC2CC2)C[C@@H]1C,5,·,·,·,-25,·
COc1ccc(/C=C2\Sc3ccc(C(=O)N4CCN(Cc5ccccc5)CC4)cc3N(C)C2=O)cc1OC,34,-17,56*,15,18,84*
COc1cc(CCc2ccccc2)c(C(=O)O)c(O)c1CC=C(C)C,3,7,38,45,-3,25
